# High-throughput results as filed in PubChem.
# TDP1 cell CPT – DT40-hTDP1 cell growth loss with CPT. chicken DT40 Tdp1-/-;hTDP1 cells + 20 nM CPT, ATP luminescence, 48 h. Potency, µM (titrated, usually from 46.2 µM), without a hit: at the highest dose activity change, negative = growth inhibition, hits mostly inhibitors. actives 12% (n = 420,000); also: nearly all actives have a fitted effect of over 55% in size
#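 Chicken DT40 Tdp1-/- cells stably complemented with human TDP1 were seeded at 400 cells/well in medium containing 20 nM camptothecin, exposed to pin-transferred compounds, and grown at 37 °C for at least 48 hr. Viability was read as ATP luminescence.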
# RORgamma inh – blocks mouse ROR gamma transcriptional activity | Drosophila S2 Gal4-RORgamma UAS-luciferase reporter, 20 h | Potency, µM (highest dose often 53.6 µM), inactives show at the highest dose activity change, negative = inhibition, actives largely listed as inhibitors | actives 5.4% (n = 310,000) | P51450 | AID 2551; also: nearly all actives have a fitted effect of over 60% in size
#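 Compounds are pin-transferred onto Drosophila Schneider cells expressing a copper-inducible Gal4–ROR gamma transactivation domain fusion. After 1 hr, copper sulfate is added to 700 uM final; luciferase is read 20 hr later.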
# TDP1 cell noCPT – qHTS for Inhibitors of human tyrosyl-DNA phosphodiesterase 1 (TDP1): qHTS in cells in absence of CPT | DT40 Tdp1-/- hTDP1 cells, no CPT, ATP luminescence, 48 h | Potency, µM (series often up to 46.2 µM), for inactives: top-dose activity change, negative = growth inhibition, most hits filed as inhibitors | actives 15% (n = 420,000) | AID 686978, 2013; also: nearly all actives have a fitted effect of over 55% in size
#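 Readout: luminescence from CellTiter-Glo after 30 min in the dark at RT. Cells: DT40 Tdp1-/- with stable hTDP1, 400/well. Exposure: compounds alone, ≥48 hr, 37 °C.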
# Gal4-VP16 FLuc – inhibits Gal4-VP16 luciferase reporter, ROR gamma counter-screen. Drosophila S2 Gal4-VP16 UAS-luciferase, luminescence, 20 h. Potency, µM (top dose mostly 53.6 µM), for inactives: at the highest dose activity, negative = inhibition, actives largely listed as inhibitors. actives 3.5% (n = 310,000). AID 2546;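 also: Gal4-VP16 expression switched on by copper sulfate through the metallothionein promoter; nearly all actives have a fitted effect of over 50% in size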
# TDP1 inh – inhibitors of human tyrosyl-DNA phosphodiesterase TDP1; Q9NUW8; recombinant TDP1, AlphaScreen DNA substrate cleavage; Potency, µM (highest dose often 130 µM), for inactives: at the highest dose activity change, negative = inhibition, most hits filed as inhibitors; actives 0.28% (n = 350,000); AID 485290; also: nearly all actives have a fitted effect of over 40% in size
# Target sequence (Q9NUW8 whole entry, looked up): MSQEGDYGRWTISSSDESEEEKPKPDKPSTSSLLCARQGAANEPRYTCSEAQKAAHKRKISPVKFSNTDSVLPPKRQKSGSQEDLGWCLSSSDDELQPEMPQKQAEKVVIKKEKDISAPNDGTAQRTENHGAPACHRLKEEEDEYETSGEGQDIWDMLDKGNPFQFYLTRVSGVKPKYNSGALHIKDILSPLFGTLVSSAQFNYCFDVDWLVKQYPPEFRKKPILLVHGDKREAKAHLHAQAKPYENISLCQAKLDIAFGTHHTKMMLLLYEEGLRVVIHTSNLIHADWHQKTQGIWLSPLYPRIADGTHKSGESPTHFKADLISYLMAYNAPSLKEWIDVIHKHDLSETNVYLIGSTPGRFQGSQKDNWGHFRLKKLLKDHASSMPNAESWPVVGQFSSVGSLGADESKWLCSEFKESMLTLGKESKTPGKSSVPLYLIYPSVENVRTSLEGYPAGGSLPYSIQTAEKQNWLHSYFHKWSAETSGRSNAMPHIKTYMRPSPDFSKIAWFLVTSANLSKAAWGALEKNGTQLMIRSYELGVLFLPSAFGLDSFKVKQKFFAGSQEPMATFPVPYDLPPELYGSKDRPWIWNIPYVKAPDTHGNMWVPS
#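 Steps: enzyme plus compound, 15 min RT; add biotin/phosphotyrosine-FITC oligonucleotide (15 nM final), react 5 min; add donor/acceptor beads (10 ug/ml final), 10 min; read AlphaScreen. Tdp1 at 1 nM final.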
# The depositor's hits bear a star; u = inconclusive; x = not tested or not shown; [ ] = remark or other dose. Hits are enriched below; roughly 19% of the tested compounds scored in any of these assays. Calls follow the shape of the dose curve; as a rule, active = well fitted curve in the direction sought with a large enough effect; inconclusive = small, poorly fitted or top-dose-only effect, or another doubt; inactive = no such curve, though single readings can be large; an effect the other way counts as inactive or inconclusive. % is scaled to controls: 0 for no effect and ±100 for the full control effect; potency is read from the fitted curve at half-maximal effect.
SMILES,TDP1 cell CPT,RORgamma inh,TDP1 cell noCPT,Gal4-VP16 FLuc,TDP1 inh
O=C(Cc1ccccc1)Nc1nc(-c2cccs2)cs1,u,-27%,-28%,17%,2%
O=C(O)c1cnn2c(-c3ccc(F)cc3)ccnc12,26%,21%,-2%,-1%,3%
NC(=O)CC(NC(=O)c1cccc(Br)c1)c1ccc(N2CCN(c3ccccn3)CC2)c([N+](=O)[O-])c1 (stereo unspecified),15µM*,25%,13µM*,-21%,x
Cc1ccc(Oc2ccccc2NC(=O)CSCC(=O)Nc2cc(C)on2)cc1,8.2µM*,x,10µM*,x,-6%[0.505 µM]
O=C1C(c2c(O)[nH]c3ccccc23)=Nc2ccccc21,-6%,13%,1%,4%,10%
COc1ccc(CC(=O)N/N=C(\C)c2cccs2)cc1,9%,-11%,-16%,-4%,4%
O=C(Nc1ccc(C(=O)N2CCOCC2)cc1)c1ccccc1[N+](=O)[O-],2%,1%,0%,0%,1%
c1ccc(-c2nc(-c3ccccn3)no2)cc1,16µM*,2.2µM*,u,2µM*,3%[56.1 µM]
CCC1CCCCN1S(=O)(=O)c1ccc(S(=O)(=O)N(Cc2cccs2)C2CC2)cc1 (stereo unspecified),18µM*,12%[10 µM],23µM*,1%,3%
Cc1cc(-n2c(C)cc(C(=O)COc3cccnc3[N+](=O)[O-])c2C)no1,12µM*,x,15µM*,x,-2%
O=C(COC(=O)/C=C/c1cccs1)Nc1cccc(S(=O)(=O)N2CCCC2)c1,13µM*,u,23µM*,-8%,6%
O=C(CCCCCN1C(=O)c2ccccc2C1=O)Nc1cccc(O)c1,2%,43%,-19%,2%,x
N#Cc1cnn(-c2ccc([N+](=O)[O-])cc2[N+](=O)[O-])c1N,13µM*,x,18µM*,x,x
CS(=O)(=O)N(CC(=O)NCc1ccc2c(c1)OCO2)Cc1ccccc1,29µM*,-14%,21µM*,-29%,-1%
O=C(CCc1nc2cccnc2n1Cc1cccs1)Nc1cccc(C(F)(F)F)c1,16µM*,x,10µM*,x,4%
Cc1cccn2cc(COc3ccc(-c4ccccc4)cc3)nc12,-20%,13µM*,12µM*,u,2%
Cc1ccc(NC(=O)CCN2CCCCC2)cc1,-4%,-1%,-12%,-1%,x
Cc1cc(C)cc(NC(=O)COc2ccc3c(C)c(Cc4ccccc4)c(=O)oc3c2)c1,x,45%,x,-12%,0%
O=C(Nc1ccc(F)c(F)c1)c1cc(S(=O)(=O)N2CCc3ccccc32)ccc1F,10µM*,x,10µM*,x,5%
CSc1nc2nc3c(cc2c(=O)n1-c1ccc(C)cc1)COC(C)(C)C3,-21%,29%,-8%,-10%,4%
C/C(=N\NC(=O)CC#N)c1cc2ccccc2oc1=O,-20%,6.3µM*,-2%,6.3µM*,3%
Cc1ccc(OCC(=O)NCCCNC(=O)c2cnccn2)cc1C,u,-2%,-1%,-16%,x
Cc1ccc2c(c1)-c1c(ssc1=S)C(C)(C)N2C(=O)CSc1nncn1C,u,11%,u,1%,12%
Cc1nn(-c2ccccc2)c2nc(C3CC3)cc(C(=O)Nc3ccccc3F)c12,7.3µM*,x,5.8µM*,x,5%
Fc1ccc(NC(=S)Nc2ccc3nccnc3c2)cc1,16µM*,-13%,18µM*,30%,7%
SMILES,TDP1 cell CPT,RORgamma inh,TDP1 cell noCPT,Gal4-VP16 FLuc,TDP1 inh
COc1ccccc1Nc1ncc(C(=O)N2CCN(Cc3ccc(OC)c(OC)c3OC)CC2)c2ccccc12,18µM*,43%,u,22%,0%
CC1CC(C)(C)NC(=S)N1CC(=O)N(C)Cc1ccccc1 (stereo unspecified),30%,18µM*,-3%,-20%,4%
Cc1ccc(NC(=O)C(C)Sc2nc3c(c(=O)[nH]2)CCCC3)cc1Cl (stereo unspecified),u,x,u,x,9%
CCC(Sc1ncnc2sc(C)c(C)c12)C(=O)OC (stereo unspecified),-11%,u,-24%,-27%,-5%
O=C(C[n+]1csc2ccccc21)c1cccc([N+](=O)[O-])c1,11µM*,x,10µM*,x,x
COCCNC(=O)c1ccc(C2SCC(=O)N2CCc2ccccc2)cc1 (stereo unspecified),-23%,42%,-2%,27%,x
O=C(c1cc(-c2ccc(Br)cc2)nc2ccccc12)N1CCN(c2ccccc2O)CC1,u,x,u,x,2%
O=C(c1ccco1)N1CCN=C1SCc1cccc(F)c1,2%,2%,-8%,-5%,1%
CC(C(=O)NCc1ccccc1)N(CCN1CCOCC1)C(=O)c1snc(C(N)=O)c1N (stereo unspecified),x,-3%,x,-7%,6%
CCOc1ccc(Nc2nc(N)nc(CCl)n2)cc1,2.1µM*,u,5.8µM*,u,12%
N/C(=N/OC(=O)c1ccccc1Cl)c1ncc([N+](=O)[O-])s1,3.7µM*,u,8.2µM*,u,x
CC(=O)N1CCCc2cc(S(=O)(=O)NCCC3=CCCCC3)ccc21,10µM*,28%,11µM*,u,3%
CCCC1(C(=O)OC)NC(c2cc(OC)c(OC)c(OC)c2)C2C(=O)N(CC)C(=O)C21 (stereo unspecified),-2%,-6%,-13%,1%,1%
Cc1ccc(-n2ncc(C(=O)NC3CCCCC3)c2C2CCN(C(=O)OC(C)(C)C)CC2)cc1,u,x,23µM*,x,2%
